High-throughput results deposited in PubChem by National Center for Advancing Translational Sciences (NCATS).
Lassa entry – blocks Lassa virus binding or cell entry. Lassa virus pseudotyped entry inhibition, cell-based qHTS. Potency, µM (series often up to 49.2 µM), for inactives: at the top dose activity change, negative = inhibition, actives largely listed as inhibitors. 18,000 compounds, 4.1% hits. AID 720533
MARV entry inh – inhibitors of Marburg virus binding or entry into cells. AID 720532. Potency, µM (series often up to 49.2 µM), for the others: top-dose activity change, negative = inhibition, actives largely listed as inhibitors. Marburg virus pseudotype entry/binding inhibition, cell-based. 18,000 compounds, 6.5% hits
* hit, by the source's call; ? = inconclusive; · = no result shown; ! = a repeat was not active; [ ] = another dose, or the depositor's remark. An excerpt weighted towards active compounds, which were near 8.6% of everything screened. Calls follow the shape of the full dose curve; tested in HEK293 cells. % is scaled to controls: 0 for no effect and ±100 for the full control effect; potency is read from the fitted curve at half-maximal effect.

SMILES	Lassa entry	MARV entry inh
CC(=O)O[C@H]1C[C@H](O[C@H]2[C@@H](O)C[C@H](O[C@H]3[C@@H](O)C[C@H](OC4CC[C@@]5(C)[C@H](CC[C@@H]6[C@@H]5CC[C@]5(C)[C@@H](C7=CC(=O)OC7)CC[C@]65O)C4)O[C@@H]3C)O[C@@H]2C)O[C@H](C)[C@H]1O[C@@H]1O[C@H](CO)[C@@H](O)[C@H](O)[C@H]1O (stereo partly specified)	25µM*	5.6µM*
O=C1NC(=O)c2c1c1c3ccccc3n3c1c1c2c2ccccc2n1C1CCC3O1	?	1.1µM*
NS(=O)(=O)c1ccc(N=Nc2c(O)[nH]c3ccc(C(=O)NCCc4cnc[nH]4)cc23)cc1	?	29%
CC#CCN1c2ccccc2[C@]23CCC(=O)N(Cc4cccc(C(F)(F)F)c4)C2=NC(C(=O)OC)=C(C(=O)OC)[C@H]13	-7%[8.59 µM]	19%[8.59 µM]
C=CCOC(=O)N[C@H](c1ccccc1)[C@H](C)C=CCC(=O)OC	7%[8.59 µM]	9%[8.59 µM]
COC(=O)CC(Oc1c(C)n(C)c2ccccc2c1=O)c1ccccc1 (stereo unspecified)	-6%[8.59 µM]	-5%[8.59 µM]
COC(=O)C1=C(C(=O)OC)[C@@H]2N(Cc3ccccc3)c3ccccc3[C@@]23C[C@@H](C(=O)OC)N(C(=O)Nc2ccccc2F)C3=N1	-20%[8.59 µM]	-13%[8.59 µM]
COCOc1ccc(Br)cc1C(=O)C=Cc1ccc2c(c1)OCO2	-45%[8.59 µM]	6%[8.59 µM]
COc1cc(NC(C)CCCN)c2ncccc2c1 (stereo unspecified)	7%	?
CSc1ccc2c(c1)N(CCC1CCCCN1C)c1ccccc1S2 (stereo unspecified)	22µM*	7.9µM*
CC=COC(=O)N[C@@H](c1ccccc1)[C@]1(C(=O)OC)CCCC1=O	5%[8.59 µM]	?
COc1ccc2c3c(c(=O)oc2c1)[C@H]1O[C@](CCCCN2C(=O)c4ccccc4C2=O)(Cc2cc(OC)c(OC)cc21)O3	9%[8.59 µM]	?
CCN1C(=O)NC(c2ccco2)C(C(C)=O)=C1C (stereo unspecified)	-16%[8.59 µM]	26%[8.59 µM]
CCC(C)(C)c1ccc(O)cc1	-2%	13%
O=S1(=O)C=CCN1Cc1ccccc1	38%	6%
CN(C)CC(O)Cn1c2ccc(Br)cc2c2cc(Br)ccc21 (stereo unspecified)	22µM*	7.9µM*
Fc1ccc(C(OCCN2CCN(CCCc3ccccc3)CC2)c2ccc(F)cc2)cc1	14µM*!	7.9µM*
CCOC(=O)CN1C(=O)NC(c2cccc(C(F)(F)F)c2)C(C(=O)OC)=C1C (stereo unspecified)	-14%[8.59 µM]	-11%[8.59 µM]
CC(C)=CCCC(C)=CCON=C1C[C@@H](O)[C@@H](O)[C@@H]2[C@H]3C(=O)N(c4cccc(Oc5ccccc5)c4)C(=O)[C@@H]3CC[C@H]12	-21%[8.59 µM]	26%[8.59 µM]
COc1ccc(CN2CCNCC2)c(OC)c1OC	0%[17.8 µM]	9%[17.8 µM]
COC(=O)C1=C(C)N(CCC(C)O)C(=O)N(C(C)=O)C1c1ccccc1 (stereo unspecified)	-13%[8.59 µM]	5%[8.59 µM]
C[C@@H]1CC2CCC[C@@H]2[C@]2(O1)C(=O)Nc1cccc(Br)c12 (stereo partly specified)	72%[8.59 µM]	8%[8.59 µM]
O=C(Nc1cccc(N2CCC(NCc3cnn(-c4cccc(F)c4)c3)CC2)c1)c1ccncc1	7%	2.5µM*
CC(CN(C)C)CN1c2ccccc2Sc2ccccc21 (stereo unspecified)	?	11µM*
C=CCN1C(=O)CC[C@@]23C1=NC(C(=O)OC)=C(C(=O)OC)[C@@H]2N(CC#CC)c1ccccc13	-7%[8.59 µM]	-20%[8.59 µM]
SMILES	Lassa entry	MARV entry inh
c1ccc(Cc2nc3ccc(Nc4ncnc5ccccc45)cc3[nH]2)cc1	149%	123%
CCOC(=O)NN=C1C[C@@H](O)[C@@H](O)[C@@H]2[C@H]3C(=O)N(c4cccc(Oc5ccccc5)c4)C(=O)[C@@H]3CC[C@@H]12	-10%[8.59 µM]	37%[8.59 µM]
CCOC(=O)C1=C(C)NC(C)=C(C(=O)OC)C1c1cccc(Cl)c1Cl (stereo unspecified)	-6%	-3%
C/C=C/c1ccc(O)c(OC)c1	-5%	7%
O=C(OCc1cn([C@@H]2CN(C(=O)C3CCCCC3)[C@@H](c3ccccc3)C[C@@H]2O)nn1)c1ccccc1	11%	?
COc1cc(NS(C)(=O)=O)ccc1Nc1c2ccccc2nc2ccccc12	3.2µM*	?
COCC(=O)O[C@]1(CCN(C)CCCc2nc3ccccc3[nH]2)CCc2cc(F)ccc2[C@@H]1C(C)C	20µM*	8.9µM*
C[C@@H](CN(C)C)CN1c2ccccc2Sc2ccccc21	?	11µM*
[H+].[H+].[Hg+2].[O-]B([O-])[O-].[c-]1ccccc1	1µM*	?
CC(=O)c1ccc(OCc2cn(CC(=O)c3ccc(O)cc3)nn2)c(F)c1	-21%	7%
CCCCc1oc2ccccc2c1C(=O)c1cc(I)c(OCCN(CC)CC)c(I)c1	·	20µM*
CC(=O)CCC(=O)N1CCC(n2c(C3CCCO3)nc3cc(C(F)(F)F)ccc32)CC1 (stereo unspecified)	0%	1%
C[C@H]1N[S+](=O)([O-])c2cccc(Cl)c2O[C@H]1c1ccccc1	-11%	-21%
CCN(CC)C(=S)SSC(=S)N(CC)CC	40µM*!	20µM*
NC(N)=NN=C(/C=C/c1ccc([N+](=O)[O-])o1)/C=C/c1ccc([N+](=O)[O-])o1	6.3µM*	14µM*
CCCCN(CCCC)C(=S)[S-].CCCCN(CCCC)C(=S)[S-].[Zn+2]	11µM*	6.3µM*
CCN(CC)CCOc1ccc(Cc2ccccc2)cc1	7%	10µM*
CC(C)OC(=O)c1cn(Cc2c(F)cccc2F)c2sc(-c3ccc(NC(=O)C(C)C)cc3)c(CN(C)Cc3ccccc3)c2c1=O	16µM*	2.5µM*
O[C@H]1CN(Cc2cccs2)[C@@H](c2ccccc2)C[C@H]1n1cc(C2CC2)nn1	7%	-18%
O=C(c1cccc(N2CCCC2=O)c1)N1CCC(Oc2cccc(CN3CCN(c4ccccn4)CC3)c2)CC1	?	-9%
Nc1nc2c(ncn2[C@@H]2O[C@H](CO)[C@@H](O)[C@H]2O)c(=O)[nH]1	-17%	7%
CN(C)CCNC(=O)Nc1ccc(N(C)c2ccnc(Nc3ccc(CS(C)(=O)=O)cc3)n2)cc1	60%	-45%
CCCCC[C@H](O)C/C=C1/C(=O)C=C[C@@H]1C/C=C\CCCC(=O)O	?	12%
CN(C)CCOc1ccc(-c2cc(-c3ccc4c(c3)CCC4=NO)c(-c3ccncc3)o2)cc1	·	2µM*
CN1C2CCC1CC(OC(=O)C(O)c1ccccc1)C2 (stereo unspecified)	-1%	1%
SMILES	Lassa entry	MARV entry inh
CSc1nc(C(=O)N2CCc3c(cnc(C)c3CNC(=O)c3ccc4c(c3)OCO4)C2)cs1	-1%	-13%
O=C(c1ccc(Cn2cnnn2)cc1)N1CCOc2ccc(C(O)C3CCCCC3)cc2C1 (stereo unspecified)	?	-25%
N#CC(C#N)=Cc1ccc(O)c(O)c1	-21%	7%
COc1cc2c(C=O)c3c4c(cc(OC)c(OC)c4c2cc1OC)CCN3C	16µM*	?
CCN(CC)CCOc1ccc2nc(N(C)C)sc2c1	12%	-3%
Cc1ccc2[nH]nc(C(=O)N3CCOc4ccc(CN5CCc6sccc6C5)cc4C3)c2c1	18%	?
Cc1noc(C)c1-c1nc(N2CCNCC2)c2ccccc2n1	5%	?
COC(=O)CC1C(C)(C)C(OC(C)=O)C2[C@H](OC(C)=O)[C@]34O[C@]2(O)[C@]1(C)C3CC[C@]1(C)C4=CC(=O)OC1c1ccoc1 (stereo partly specified)	?	7.9µM*
COC(=O)[C@H]1[C@@H](c2ccccc2)NC(=O)N(Cc2ccccc2)[C@@H]1C	-1%[8.59 µM]	?
CC(C)[C@@]1(NC(=O)[C@@H]2C[C@H]3c4cccc5[nH]cc(c45)C[C@@H]3N(C)C2)O[C@]2(O)[C@H]3CCCN3C(=O)CN2C1=O	-12%[17.8 µM]	?
Cc1ccc2c(=O)c3ccccc3n(CCCN)c2c1C	10µM*!	10µM*
